Reference: publication PMC5540273 (PLoS ONE, 2017)

Columns and labels:
Details in all cases: concentration: 1 μM,replicates: in singlicate; n = 1
BMX = test system: BMX
BRAF = test system: BRAF
BRK = test system: T1, BRK
T1 construct: gene PTK6

BRSK1 = test system: BRSK1
BRSK2 = test system: BRSK2
BTK = test system: BTK
BUB1 = test system: BUB1
CAMK1B = test system: CAMK1B
CAMK1D = test system: CAMK1D
CAMK1G = test system: CAMK1G
CAMK1 = test system: CAMK1
CAMK2A = test system: CAMK2A
CAMK2B = test system: CAMK2B
CAMK2D = test system: CAMK2D
CAMK2G = test system: CAMK2G
CAMK4 = test system: CAMK4
CAMKK1 = test system: CAMKK1
CAMKK2 = test system: CAMKK2
CASK = test system: CASK
CDC2L1 = test system: T2, CDC2L1
T2 construct: gene CDK11B
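Note: KINOMEscan kinase panel screen.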

Row | Structure (SMILES) | %Inh (BMX) | %Inh (BRAF) | %Inh (BRK) | %Inh (BRSK1) | %Inh (BRSK2) | %Inh (BTK) | %Inh (BUB1) | %Inh (CAMK1B) | %Inh (CAMK1D) | %Inh (CAMK1G) | %Inh (CAMK1) | %Inh (CAMK2A) | %Inh (CAMK2B) | %Inh (CAMK2D) | %Inh (CAMK2G) | %Inh (CAMK4) | %Inh (CAMKK1) | %Inh (CAMKK2) | %Inh (CASK) | %Inh (CDC2L1)
1 | O=C(Nc1ccc(Oc2ccc3nc(NC(=O)C4CC4)cn3n2)c(F)c1)c1cccn(-c2ccccc2)c1=O | 46% | 41% | 72% | 3% | 5% | 0% | 0% | 0% | 14% | 0% | 5% | 1% | 0% | 3% | 2% | 21% | 11% | 1% | 3% | 13%
2 | CS(=O)(=O)Nc1ccc(-c2ccnc3[nH]ccc23)cc1 [GSK993273] | 0% | 0% | 0% | 8% | 0% | 0% | 35% | 27% | 38% | 30% | 36% | 6% | 7% | 16% | 24% | 0% | 8% | 0% | 21% | 0%
3 | NC(=O)c1ccc(-c2cc3ncnc(SCC(=O)O)c3s2)cc1 | 15% | 0% | 0% | 0% | 0% | 8% | 18% | 0% | 5% | 0% | 0% | 0% | 0% | 0% | 0% | 0% | 75% | 81% | 0% | 0%
4 | FC(F)(F)c1cc(Br)cc(Nc2nccc(-c3cnn4ncccc34)n2)c1 [GW810578] | 10% | 0% | 0% | 0% | 0% | 0% | 16% | 29% | 5% | 18% | 23% | 0% | 6% | 21% | 28% | 0% | 45% | 59% | 22% | 0%
5 | CCCC(=O)Nc1n[nH]c2ncccc12 [SB-601436] | 28% | 7% | 0% | 0% | 0% | 0% | 0% | 0% | 3% | 0% | 0% | 13% | 0% | 0% | 0% | 0% | 0% | 0% | 0% | 0%
6 | O=C(Nc1ccccc1)c1cccc(Oc2ccc3nccn3n2)c1 | 17% | 3% | 0% | 7% | 0% | 0% | 0% | 0% | 0% | 0% | 0% | 0% | 12% | 14% | 0% | 0% | 6% | 0% | 8% | 96%
7 | CC(C)c1nc(-c2cccc(NS(=O)(=O)c3ccccc3)c2)c(-c2ccnc(Nc3ccc4c(c3)CN(C)CC4)n2)s1 [GSK1649598] | 96.2% | 99.9% | 99.4% | 24% | 46% | 84% | 82% | 0% | 42% | 11% | 57% | 0% | 0% | 22% | 28% | 0% | 29% | 23% | 14% | 15%
8 | Cc1cccc(-c2nc(Nc3ccncc3)c3sccc3n2)n1 [GW869641] | 11% | 36% | 6% | 0% | 7% | 58% | 54% | 16% | 24% | 7% | 24% | 3% | 9% | 14% | 18% | 0% | 11% | 23% | 21% | 6%
9 | CN1CCN(CCNc2nc3cc(Oc4ccc(NC(=O)Nc5cc(C(F)(F)F)ccc5F)cc4)ccc3[nH]2)CC1.Cl.Cl [GW768504] | 0% | 0% | 0% | 0% | 6% | 0% | 0% | 0% | 0% | 4% | 15% | 0% | 0% | 0% | 0% | 20% | 0% | 0% | 16% | 0%
10 | CC(=O)c1c(-c2ccncc2)[nH]c(-c2ccncc2)c1C [GW493036] | 0% | 19% | 3% | 0% | 0% | 7% | 84% | 0% | 20% | 0% | 26% | 0% | 0% | 0% | 0% | 0% | 0% | 0% | 25% | 0%
11 | COc1cc2ncn(-c3cc(OCC4CCCCC4)c(C(N)=O)s3)c2cc1OC [GSK204559] | 10% | 0% | 8% | 30% | 45% | 0% | 17% | 6% | 16% | 11% | 13% | 0% | 0% | 5% | 33% | 0% | 12% | 26% | 19% | 0%
